Only some compounds are listed: those with a hit (about 1.7% of all), similar ones and a draw of the others.
GLP-1R agonist: agonists of human GLP-1 receptor; P43220; HEK293 GLP-1R CRE-luciferase, luminescence, 4-6 h; cells express a hypersensitive GLP-1R form; Potency, µM (highest dose often 45.6 µM), for inactives: at the top dose activation, actives largely listed as activators; hit rate 0.007% among 380,000; AID 624172; note: % of control where 0% means no effect
Target sequence (P43220 whole entry, looked up): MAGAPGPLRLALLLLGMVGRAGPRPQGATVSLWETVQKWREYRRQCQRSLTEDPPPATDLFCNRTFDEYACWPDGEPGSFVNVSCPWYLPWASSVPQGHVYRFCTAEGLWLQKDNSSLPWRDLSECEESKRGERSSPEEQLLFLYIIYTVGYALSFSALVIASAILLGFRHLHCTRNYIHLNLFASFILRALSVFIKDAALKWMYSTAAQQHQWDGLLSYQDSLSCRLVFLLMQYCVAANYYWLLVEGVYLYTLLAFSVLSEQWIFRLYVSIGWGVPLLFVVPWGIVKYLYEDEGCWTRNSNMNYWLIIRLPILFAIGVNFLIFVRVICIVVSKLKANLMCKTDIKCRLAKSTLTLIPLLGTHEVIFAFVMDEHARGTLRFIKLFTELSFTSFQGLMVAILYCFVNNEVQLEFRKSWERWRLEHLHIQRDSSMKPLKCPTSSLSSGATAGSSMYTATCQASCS
GLP-1R inv ag: inverse agonists of human GLP-1 receptor; HEK293 GLP-1R CRE-luciferase, luminescence, 24 h; GLP-1R form is constitutively active; hit rate 1.6% among 410,000; P43220; Potency, µM (top dose mostly 38.3 µM), for inactives: top-dose activity change, negative = inhibition, usual class: inhibitors; note: % is set by controls: 0 for no effect and ±100 for the full control effect; nearly all actives have a fitted effect of over 55% in size
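qHTS in 1536-well format: reporter HEK293 cells expressing constitutive GLP-1R activity in DMEM + 10% Nu serum, 24 hr with compounds at 37 deg C, luminescence read after 12 min with detection reagent.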
GLP1R cytotox: cytotoxicity in counter-screen for GLP-1R inverse agonists; HEK293 cAMP-luciferase reporter cells, luminescence, 24 h; AID 624418; Potency, µM (highest dose often 38.3 µM), without a hit: top-dose activity change, negative = inhibition, actives largely listed as inhibitors; hit rate 0.13% among 410,000;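 note: loss of luciferase light is scored as toxicity; % is set by controls: 0 for no effect and ±100 for the full control effect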
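Seeding density was 200 cells/uL; after overnight-length (12 h) culture, 23 nL compounds went on for 24 h at 37 °C. Readout used a luciferase detection reagent, luminescence taken after 12 min at room temperature.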
PTHR1 ag: activates the human parathyroid hormone receptor PTHR1 | hit rate 0.075% among 410,000 | Potency, µM (top dose mostly 115 µM), inactives show top-dose activation, most hits filed as activators | HEK293 GP2 PTHR1 cells, GloSensor cAMP luminescence, 1 h; note: nearly all actives have a fitted effect of over 55% in size
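HEK-293-derived GP2 cells expressing PTHR1 and a GloSensor cAMP reporter, 3,000/well, plated overnight, given luciferin plus IBMX (each 0.5 mM as added) for 1 h at 37 °C, then compound for 1 h at 37 °C. Luminescence was read after 15 min at room temperature.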
* marks the source's active call; other numbers are inactive results; i = inactive; ? = inconclusive; · = no result shown; [ ] = remark or other dose. Calls come from the whole dose curve; as a rule, active = well fitted curve in the direction sought with a large enough effect; inconclusive = small, poorly fitted or top-dose-only effect, or another doubt; inactive = no such curve, though single readings can be large; an effect the other way counts as inactive or inconclusive. Potency is the fitted concentration of half-maximal effect.

SMILES	GLP-1R agonist	GLP-1R inv ag	GLP1R cytotox	PTHR1 ag
CCc1ccccc1NC(=O)NC(CC)Cn1nnc2ccccc2c1=O (stereo unspecified)	·	-2.8%	-9.6%	-15.2%
CS(=O)(=O)c1ncc(Cl)c(C(=O)N(Cc2ccc(Cl)cc2)Cc2ccco2)n1	·	8.91µM*	?	-3.5%
Cc1ccc(S[C@@H](CCN2CC[C@H](C(C)(C)C)CCC2=O)c2ccccc2)cc1	-4.3%	10µM*	3.8%	-58.8%
CCCCNCCCOc1cccc(Cl)c1Cl	-1.4%	7.94µM*	?	i
CCc1ccc2[nH]c(=O)c(CN(CCN(C)C)C(=O)Nc3ccccc3)cc2c1	3.3%	8.91µM*	-23.8%	-17.2%[57.5 µM]
O=C(CCc1ccccc1)N1CCc2c([nH]c3ccccc23)C1c1ccc(Cl)cc1 (stereo unspecified)	·	?	0.6%	i
CC(=O)c1ccc(OCC(O)COc2ccc(C(C)=O)cc2)cc1	1.0%	12.4%	11.8%	i
CCCCCCCCCCCCCCCC(=O)O[C@@H]1CC(C)=C(\C=C/C(C)=C\C=C/C(C)=C\C=C\C=C(C)\C=C\C=C(C)\C=C\C2=C(C)C[C@@H](OC(=O)CCCCCCCCCCCCCCC)CC2(C)C)C(C)(C)C1	-7.8%	·	·	·
Cc1cccc(C(=O)N(CCc2ccccc2)Cc2ccccc2)c1[N+](=O)[O-]	-4.3%	3.16µM*	-19.2%	-32.2%
CCN1CCC(N(Cc2ccc3c(c2)OCO3)C(=O)Nc2cc(F)ccc2F)CC1	·	?	28.9%	i
COc1cccc(-c2cc(C(F)(F)F)nc(NCCc3ccccc3)n2)c1	1.0%	?	2.9%	-6.5%
O=C(c1cc(C2CC2)nn1-c1ccccc1)N1CCN(Cc2ccccc2F)CC1	0.5%	8.91µM*	1.2%	-1.1%
COc1cc(NC(=O)C2CCN(S(=O)(=O)c3ccc4[nH]c(=O)oc4c3)CC2)cc(OC)c1	-5.7%	15.9%	4.2%	0.767µM*
COc1ccc(N2CCN(C(=O)CCc3c(C)nn(-c4ccc(N5CCCC5)nn4)c3C)CC2)cc1	·	2.0%	3.8%	-20.4%
CCOc1ccc(N(C)S(=O)(=O)c2cc(-c3cc(C)no3)ccc2CC)cc1	-4.4%	8.91µM*	2.7%	-21.8%
CC(=O)c1ccc(NC(=O)c2sc(-n3nc(C)c(Cc4ccc5c(c4)OCO5)c3C)nc2C)cc1	·	10.9%	6.8%	i
NC(Cc1ccc(C(F)(F)F)cc1)c1csc(NC(=O)Nc2ccccc2Oc2ccccc2)n1 (stereo unspecified)	-19.6%	?	11.2µM*	-3.3%
Clc1cccc(CNc2ncnc3c2nc2n3CCCC2)c1	·	-6.3%	8.9%	-16.8%
COc1ccc(CNC(=O)CCCN2C(=O)CSc3c2c(C)nn3-c2ccccc2)cc1	·	?	0.4%	i
COc1ccc(-n2c(=S)[nH]c3cc(C(=O)Nc4ccc(C)c(F)c4)ccc3c2=O)c(OC)c1	-2.4%	7.08µM*	-4.3%	-21.9%
CC(C)CC1=NN(C(=O)c2ccncc2)C(O)(C(F)(F)F)C1 (stereo unspecified)	-0.5%	1.12µM*	-22.7%	-4.8%
CC(C)(C)c1ccc(OCCCC(=O)NNC(=O)c2ccccc2O)cc1	3.4%	12.6µM*	-28.4%	i
COc1ccccc1CN1CN(S(=O)(=O)c2ccccc2)c2nc3ccccc3nc21	9.1%	2.82µM*	-25.4%	18.6%
O=C(O)c1cccnc1Sc1ccc(Cl)cc1	1.2%	-13.5%	-3.0%	50.1µM*
CCC1CN(C(=O)N2CCC(C(=O)NCc3cccs3)CC2)c2ccccc2O1 (stereo unspecified)	·	8.7%	-6.0%	-19.0%
SMILES	GLP-1R agonist	GLP-1R inv ag	GLP1R cytotox	PTHR1 ag
CCc1ccc(OCC(=O)NC(NC(=S)Nc2ccc(C)cc2C)C(Cl)(Cl)Cl)cc1 (stereo unspecified)	-35.7%	5.01µM*	?	i
Cc1cc(O)c(C(C)C)cc1Cl	7.6%	·	·	·
CC(=O)c1cccc(OCC(O)CNCCc2ccc(Cl)cc2)c1 (stereo unspecified)	-0.7%	-23.8%	13.8%	i
CCOc1ccccc1NC(=O)C1(S(=O)(=O)c2ccc(Cl)cc2)CC1	26.9%	7.08µM*	3.2%	-14.6%
O=C(NCCc1ccccc1)c1cc(S(=O)(=O)N2CCOCC2)ccc1F	22.8%	-4.0%	5.3%	-38.5%
C#CC(=O)N(c1cccc(OC)c1)C(C(=O)NC1CCCC1)c1cccs1 (stereo unspecified)	-4.1%	3.16µM*	?	-28.7%[57.5 µM]
COc1ccc(-c2cc(C(F)(F)F)nc(NCCc3ccccc3)n2)cc1OC	2.3%	18.8%	1.2%	-4.8%
CCOc1ccc(OCC(=O)Nc2ccccc2N2CCCC2)cc1	4.2%	10µM*	6.3%	-2.4%
NC(=O)C1CCN(Cc2nc3cc(Cl)ccc3c(=O)[nH]2)CC1	-13.8%	-9.6%	28.7%	-2.0%[57.5 µM]
COc1cc(CCc2ccccc2)c(C(=O)O)c(O)c1C/C=C(/C)CCC=C(C)C	1.4%	?	?	-27.4%
CCN(Cc1ccccc1)C(=O)C1CCN(c2ncnc3c2nc2n3CCCCC2)CC1	12.8%	-10.8%	-9.8%	-15.1%

Bioassay records from PubChem BioAssay.
